Reference: PubChem BioAssay (NCATS)
Inconclusive results are not listed. A call without a number means that no potency is given here. A structure can be active in one record and inactive in another. Calls of active or inactive are those of the source. Calls come from the whole dose curve; as a rule, active = well fitted curve in the direction sought with a large enough effect; inconclusive = small, poorly fitted or top-dose-only effect, or another doubt; inactive = no such curve, though single readings can be large; an effect the other way counts as inactive or inconclusive.

Key:
[1] = tested on: HACAT; experiment: qHTS assay to identify novel small-molecules to repurpose for Merkel cell carcinoma treatment (AID 1296009); settings: MCC and control cell lines, CellTiter-Glo viability, 72 h; at 44.8 µM (top of the series) unless noted; note: nearly all actives have a fitted effect of over 60% in size
In short: (§1)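 Luminescence from CellTiter-Glo, read 10 min after addition at room temperature, reported viability following a 72 hr, 37 degree celsius treatment with NPC or MIPE compounds in titration; values normalized to plate controls.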

[2] = tested on: HEK293T; experiment: as above; settings: MCC and control cell lines, CellTiter-Glo viability, 72 h; at 44.8 µM (top of the series)
In short: as §1

[3] = tested on: MCC-13; experiment: as above; settings: MCC and control cell lines, CellTiter-Glo viability, 72 h; series mostly up to 46 µM
In short: as §1

[4] = tested on: MCC-26; experiment: as above; settings: MCC and control cell lines, CellTiter-Glo viability, 72 h; series mostly up to 46 µM
In short: as §1

[5] = tested on: MKL-1; experiment: as above; settings: MCC and control cell lines, CellTiter-Glo viability, 72 h; series mostly up to 46 µM
In short: as §1

[6] = tested on: MKL-2; experiment: as above; settings: MCC and control cell lines, CellTiter-Glo viability, 72 h; series mostly up to 46 µM
In short: as §1

[7] = tested on: UISO; experiment: as above; settings: MCC and control cell lines, CellTiter-Glo viability, 72 h; series mostly up to 46 µM
In short: as §1

[8] = tested on: WaGa; experiment: as above; settings: MCC and control cell lines, CellTiter-Glo viability, 72 h; series mostly up to 46 µM
In short: as §1

[9] = tested on: C33A; experiment: Primary qHTS to identify gynecologic anti-cancer compounds using libraries of approved drugs and bioactive compounds (AID 1345084); settings: Gynecologic cancer cell panel viability, ATPlite luminescence, 48 h; series mostly up to 57.5 µM; note: nearly all actives have a fitted effect of over 55% in size
In short: (§2)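 48 h compound exposure at 37 C, 5% CO2; five-point qHTS. ATPlite luminescence readout of cell ATP.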

[10] = tested on: CASKI; experiment: as above; settings: Gynecologic cancer cell panel viability, ATPlite luminescence, 48 h; series mostly up to 57.5 µM
In short: as §2

[11] = tested on: Es-2; experiment: as above; settings: Gynecologic cancer cell panel viability, ATPlite luminescence, 48 h; series mostly up to 57.5 µM
In short: as §2

[12] = tested on: HeLa; experiment: as above; settings: Gynecologic cancer cell panel viability, ATPlite luminescence, 48 h; series mostly up to 57.5 µM
In short: as §2

[13] = tested on: Hek293T; experiment: as above; settings: Gynecologic cancer cell panel viability, ATPlite luminescence, 48 h, control line for the selectivity index; series mostly up to 57.5 µM
In short: as §2

[14] = tested on: JEG-3; experiment: as above; settings: Gynecologic cancer cell panel viability, ATPlite luminescence, 48 h; series mostly up to 57.5 µM
In short: as §2

[15] = tested on: OV90; experiment: as above; settings: Gynecologic cancer cell panel viability, ATPlite luminescence, 48 h; series mostly up to 57.5 µM
In short: as §2

[16] = tested on: PA-1; experiment: as above; settings: Gynecologic cancer cell panel viability, ATPlite luminescence, 48 h; series mostly up to 57.5 µM
In short: as §2

[17] = tested on: SKOV3; experiment: as above; settings: Gynecologic cancer cell panel viability, ATPlite luminescence, 48 h; series mostly up to 57.5 µM
In short: as §2

[18] = tested on: Tov-21-G; experiment: as above; settings: Gynecologic cancer cell panel viability, ATPlite luminescence, 48 h; series mostly up to 57.5 µM
In short: as §2

[19] = tested on: NIH3T3; experiment: qHTS assay to identify novel small-molecules to repurpose for Merkel cell carcinoma treatment (AID 1296009); settings: MCC and control cell lines, CellTiter-Glo viability, 72 h; at 44.8 µM (top of the series) unless noted; note: nearly all actives have a fitted effect of over 60% in size
In short: as §1

[20] = tested on: CAOV3; experiment: Primary qHTS to identify gynecologic anti-cancer compounds using libraries of approved drugs and bioactive compounds (AID 1345084); settings: Gynecologic cancer cell panel viability, ATPlite luminescence, 48 h; series mostly up to 57.5 µM; note: nearly all actives have a fitted effect of over 55% in size
In short: as §2
Potency is the fitted concentration of half-maximal effect.

Compound | outcome [1] | outcome [2] | Potency [3] | Potency [4] | Potency [5] | Potency [6] | Potency [7] | Potency [8] | Potency [9] | Potency [10] | Potency [11] | Potency [12] | Potency [13] | Potency [14] | Potency [15] | Potency [16] | Potency [17] | Potency [18] | outcome [19] | Potency [20]
CC(=O)c1ccc(S(=O)(=O)NC(=O)NC2CCCCC2)cc1 | inactive | inactive | inactive | inactive | inactive | inactive | inactive | inactive | inactive | inactive | inactive | inactive | inactive | inactive | inactive | inactive | inactive | inactive |  | 
O=C(O)c1cc(-c2ccccc2)nc2ccccc12 | inactive | inactive | inactive | inactive | inactive | inactive | inactive | inactive | inactive | inactive | inactive | 50.1 µM (active) and inactive | inactive | inactive | inactive | inactive | 28.2 µM (active) and inactive | inactive | inactive | inactive
NC1CCC(Nc2nc(Nc3ccc(C(=O)N4CCCCC4)cc3)c3ncn(-c4cccc(F)c4)c3n2)CC1 (stereo not given) | inactive | inactive | inactive | inactive | inactive | inactive | inactive | inactive |  |  |  |  |  |  |  |  |  |  |  | 
CC(=Cc1ccccc1)C=C1SC(=S)N(CC(=O)O)C1=O | inactive |  | inactive | inactive | inactive | inactive | inactive | inactive |  |  |  |  |  |  |  |  |  |  | inactive | 
O=C(O)c1ccc(-c2c[nH]c3ncc(-c4ccccc4)cc23)cc1C1CCCC1 | inactive | inactive | inactive |  | inactive |  | inactive | inactive |  |  |  |  |  |  |  |  |  |  |  | 
CN(C)CCC=C1c2ccccc2COc2ccc(CC(=O)O)cc21 | inactive |  | inactive | inactive | inactive | inactive | inactive | inactive |  |  |  |  |  |  |  |  |  |  | inactive | 
CON=C(C(=O)N[C@@H]1C(=O)N2C(C(=O)OCOC(=O)C(C)(C)C)=C(C=Cc3scnc3C)CS[C@H]12)c1csc(N)n1 | inactive |  | inactive | inactive | inactive | inactive | inactive |  |  |  |  |  |  |  |  |  |  |  | inactive | 
NC(N)=Nc1nc(CSCC/C(N)=N/S(N)(=O)=O)cs1 | inactive | inactive | inactive | inactive | inactive | inactive | inactive | inactive | inactive | inactive | inactive | inactive | inactive | inactive | inactive | inactive | inactive | inactive | inactive | 
CCN(CC)CCOC(=O)c1ccc(N)cc1 | inactive | inactive | inactive | inactive | inactive | inactive | inactive | inactive | inactive | inactive | inactive | inactive | inactive | inactive | inactive | inactive | inactive | inactive |  | 
CC=CC(=O)N(CC)c1ccccc1C | inactive | inactive | inactive | inactive | inactive | inactive | inactive |  |  |  |  |  |  |  |  |  |  |  |  | 
Cc1cnc(C(=O)O)c[n+]1[O-] | inactive | inactive | inactive | inactive | inactive |  | inactive | inactive |  |  |  |  |  |  |  |  |  |  |  | 
C[C@@H](O)[C@H]1C(=O)N2C(C(=O)O)=C(S[C@@H]3CN[C@H](C(=O)N(C)C)C3)[C@H](C)[C@H]12 | inactive | inactive | inactive | inactive | inactive | inactive | inactive | inactive | inactive | inactive | inactive | inactive | inactive | inactive | inactive | inactive | inactive | inactive |  | 
CC(=O)CCCCn1c(=O)c2c(ncn2C)n(C)c1=O | inactive | inactive | inactive | inactive | inactive | inactive | inactive | inactive | inactive | inactive | inactive | inactive | inactive | inactive | inactive | inactive | inactive | inactive |  | inactive
CCCNC(=O)NS(=O)(=O)c1ccc(Cl)cc1 | inactive | inactive | inactive | inactive | inactive | inactive | inactive | inactive | inactive | inactive | inactive | inactive | inactive | inactive | inactive | inactive | inactive | inactive | inactive | inactive
NCCS | inactive | inactive | inactive | inactive | inactive | inactive | inactive | inactive | inactive | inactive | inactive | inactive | inactive | inactive | inactive | inactive | inactive | inactive |  | 
CCCCCCCCCCCC1=C(O)C(=O)C=C(O)C1=O | inactive | inactive | inactive | inactive | 2960 nM (active) |  | inactive | 2960 nM (active) |  |  |  |  |  |  |  |  |  |  |  | 
CCn1cc(C(=O)O)c(=O)c2ccc(C)nc21 | inactive | inactive | inactive | inactive | inactive | inactive | inactive | inactive | inactive | inactive | inactive | inactive | inactive | inactive | inactive |  | inactive | inactive |  | 
